According to the antibiotic and cytotoxicity screens of Wong et al. (2023):
Screen size: about 39,000 compounds; about 3,300 (8.5%) were called active. Shown is part of a subset that was picked to be rich in actives.

These compounds were tested on HepG2 (assay: cytotoxicity call (relative viability < 0.9)). Details: 10 µM.

Compound | cytotoxicity call
C[C@H]1CN([C@@H](C)CO)C(=O)c2cccc(NC(=O)Nc3ccccc3)c2O[C@@H]1CN(C)Cc1ccc(C(=O)Nc2ccccc2N)cc1 | inactive
Cc1ccc(S(=O)(=O)Nc2cccc3c2O[C@@H](CN(C)S(=O)(=O)c2ccc(F)cc2)[C@H](C)CN([C@@H](C)CO)C3=O)cc1 | inactive
C[C@@H]1CN([C@@H](C)CO)C(=O)c2c(c3ccccc3n2C)-c2ccccc2CO[C@H]1CN(C)C(=O)c1ccc(F)cc1 | inactive
COc1ccc(S(=O)(=O)Nc2ccc3c(c2)C(=O)N([C@H](C)CO)C[C@@H](C)[C@H](CN(C)C(=O)NC2CCCCC2)OCCCC[C@@H](C)O3)cc1 | inactive
Cc1ccc(S(=O)(=O)N(C)C[C@H]2Oc3c(NS(=O)(=O)c4cn(C)cn4)cccc3C(=O)N([C@H](C)CO)C[C@@H]2C)cc1 | inactive
C[C@@H]1CN([C@@H](C)CO)C(=O)c2cccc(NC(=O)c3ccncc3)c2O[C@H]1CN(C)S(=O)(=O)c1cn(C)cn1 | active
COc1ccc(NC(=O)Nc2ccc3c(c2)C(=O)N([C@H](C)CO)C[C@@H](C)[C@H](CN(C)Cc2ccc(Cl)c(Cl)c2)OCCCC[C@@H](C)O3)cc1 | active
CN(C)CCC=C1c2ccccc2C=Cc2ccccc21.Cl | active
C[C@@H]1CN([C@H](C)CO)C(=O)c2cc(NC(=O)Nc3ccc(F)cc3)ccc2O[C@@H]1CN(C)Cc1ccc(C(F)(F)F)cc1 | inactive
C[C@@H]1CN([C@@H](C)CO)C(=O)c2cc(NC(=O)NC3CCCCC3)ccc2O[C@H]1CN(C)Cc1ccc(Cl)c(Cl)c1 | inactive
C[C@@H]1CN([C@H](C)CO)C(=O)c2cc(NC(=O)C3CCCCC3)ccc2O[C@@H](C)CCCCO[C@H]1CN(C)Cc1ccc(Cl)c(Cl)c1 | active
C[C@H](CO)N1C[C@H](C)[C@@H](CN(C)Cc2ccc(C(F)(F)F)cc2)OCCCC[C@H](C)Oc2ccc(NC(=O)Nc3ccccc3)cc2C1=O | active
C[C@H](CO)N1C[C@H](C)[C@@H](CN(C)S(=O)(=O)c2ccc(Cl)cc2)Oc2ccc(NS(=O)(=O)c3cn(C)cn3)cc2C1=O | inactive
C[C@@H]1CCCCO[C@H](CN(C)S(=O)(=O)c2cccs2)[C@H](C)CN([C@H](C)CO)C(=O)c2cc(NS(=O)(=O)c3ccc(Cl)cc3)ccc2O1 | inactive
C[C@@H]1CN([C@@H](C)CO)C(=O)c2cc(NC(=O)c3ccncc3)ccc2O[C@@H](C)CCCCO[C@@H]1CN(C)Cc1ccccc1 | inactive
COc1ccc(CN(C)C[C@H]2OCCCC[C@@H](C)Oc3ccc(NC(=O)NC4CCCCC4)cc3C(=O)N([C@H](C)CO)C[C@@H]2C)cc1 | inactive
Cn1cnc(S(=O)(=O)N[C@@H]2C=C[C@H](CC(=O)NCC3CC3)O[C@H]2CO)c1 | inactive
C[C@H]1CN([C@@H](C)CO)C(=O)c2cc(NC(=O)Nc3ccc(F)cc3)ccc2O[C@@H]1CN(C)C(=O)Nc1ccc(C(F)(F)F)cc1 | inactive
C[C@H](CO)N1C[C@H](C)[C@@H](CN(C)CC2CCCCC2)OCCCC[C@H](C)Oc2ccc(NC(=O)c3ccncc3)cc2C1=O | inactive
Cc1noc(C)c1NC(=O)Nc1ccc2c(c1)C(=O)N([C@@H](C)CO)C[C@@H](C)[C@H](CN(C)Cc1ccccc1)OCCCC[C@H](C)O2 | inactive
Cc1noc(C)c1NC(=O)Nc1ccc2c(c1)C(=O)N([C@@H](C)CO)C[C@@H](C)[C@H](CN(C)C(=O)Nc1ccc3c(c1)OCO3)OCCCC[C@H](C)O2 | inactive
COc1ccc([C@H]([C@@H](O)Cc2ccccc2)N(C/C=C/[C@@H](O)c2ccccc2)[C@@H](Cc2ccccc2)C(OC)OC)cc1 | inactive
COc1ccc(S(=O)(=O)N(C)C[C@@H]2OCCCC[C@H](C)Oc3ccc(NC(=O)C4CCCCC4)cc3C(=O)N([C@H](C)CO)C[C@H]2C)cc1 | inactive
O=[N+]([O-])c1ccc(NCCNCCO)cc1 | inactive
C[C@@H]1CN([C@@H](C)CO)C(=O)c2cccc(NC(=O)CCCCCC(=O)Nc3ccccc3N)c2O[C@@H]1CN(C)C(=O)Nc1ccc(C(F)(F)F)cc1 | inactive
C[C@@H]1CCCCO[C@H](CN(C)C(=O)Nc2ccc3c(c2)OCO3)[C@H](C)CN([C@H](C)CO)C(=O)c2cc(NC(=O)NC3CCCCC3)ccc2O1 | active

Compound | cytotoxicity call
C[C@H]1CN([C@@H](C)CO)C(=O)c2cccc(NS(=O)(=O)c3ccccc3)c2O[C@H]1CN(C)Cc1ccc(-c2ccccc2)cc1 | inactive
Cc1csc2sc(COC(=O)Nc3ccccc3)c(C)c12 | inactive
Cc1ccc(S[C@]2(C(=O)NC(C)C)CC(=O)N(Cc3cc(C(F)(F)F)cc(C(F)(F)F)c3)[C@@H]2c2ccc(CO)cc2)cc1 | inactive
C[C@@H]1CN([C@@H](C)CO)C(=O)c2cccc(NC(=O)Nc3cccc4ccccc34)c2O[C@H]1CN(C)S(=O)(=O)c1ccccc1F | inactive
C[C@H](CO)N1C[C@H](C)[C@@H](CN(C)C(=O)Nc2ccc(C(F)(F)F)cc2)Oc2ccc(NC(=O)C3CCCCC3)cc2CC1=O | inactive
C[C@@H]1CCCCO[C@H](CN(C)C(=O)Nc2cccc3ccccc23)[C@@H](C)CN([C@H](C)CO)C(=O)c2cc(NC(=O)C3CCCCC3)ccc2O1 | inactive
C=CC(C1=CC(=O)C(OC)=CC1=O)c1ccc(OC)cc1 (configuration not stated) | active
O=C(C[C@@H]1C[C@H]2c3cc(NC(=O)NC4CCCC4)ccc3O[C@H]2[C@@H](CO)O1)NCc1ccc(Oc2ccccc2)cc1 | inactive
Cc1noc(C)c1NC(=O)Nc1cccc2c1O[C@@H](CN(C)S(=O)(=O)c1ccccc1)[C@@H](C)CN([C@@H](C)CO)C2=O | inactive
C[C@H]1CN([C@@H](C)CO)C(=O)c2cc(NC(=O)Nc3ccc(C(F)(F)F)cc3)ccc2O[C@H]1CN(C)C(=O)Nc1ccc(F)cc1 | inactive
COc1ccccc1S(=O)(=O)N[C@H]1CC[C@@H](CCNC(=O)C2CC2)O[C@H]1CO | inactive
CC(C)N1C[C@H](C)[C@@H](CN(C)Cc2ccc(Oc3ccccc3)cc2)Oc2c(cccc2-c2nn[nH]n2)C1=O | inactive
C[C@@H]1CCCCO[C@@H](CN(C)S(=O)(=O)c2ccc(Cl)cc2)[C@@H](C)CN([C@H](C)CO)C(=O)c2cc(NS(=O)(=O)c3ccccc3)ccc2O1 | inactive
CC(C)(C)OC(=O)CC[C@@]12N=C(c3ccc(OCCCO)cc3)O[C@@H]1c1ccccc1CN(C(=O)c1ccccc1)C2=O | active
C[C@@H]1CN([C@@H](C)CO)C(=O)c2cccc(NC(=O)Nc3cccc4ccccc34)c2O[C@H]1CN(C)S(=O)(=O)c1ccc2ncsc2c1 | inactive
COc1cccc(C(=O)Nc2ccc3c(c2)C(=O)N(C)[C@@H]2CC[C@H](CC(=O)NCC(F)(F)F)O[C@@H]2CO3)c1 | active
Cc1cc(=O)oc2cc(O)c(O)cc12 | inactive
COc1ccc(-c2cnc3c(c2)C(=O)N([C@H](C)CO)C[C@@H](C)[C@@H](CN(C)C(=O)Cc2ccccn2)O3)cc1 | inactive
C[C@@H]1CN([C@H](C)CO)C(=O)CCCn2nncc2CO[C@@H]1CN(C)S(=O)(=O)c1cn(C)cn1 | inactive
C[C@H]1CN([C@@H](C)CO)C(=O)c2cccc(NC(=O)C3CCCCC3)c2O[C@H]1CN(C)Cc1ccc(C(=O)Nc2ccccc2N)cc1 | active
Cc1cc(C(=O)Nc2ccc3c(c2)C(=O)N(C)[C@@H]2CC[C@@H](CC(=O)NCC(F)(F)F)O[C@H]2CO3)no1 | inactive
O=C(NC1CCN(CCCCC2(C(=O)NCC(F)(F)F)c3ccccc3-c3ccccc32)CC1)c1ccccc1-c1ccc(C(F)(F)F)cc1 | active
C[C@H](CO)N1C[C@H](C)[C@H](CN(C)Cc2ccc(C(=O)Nc3ccccc3N)cc2)Oc2c(NS(=O)(=O)c3cn(C)cn3)cccc2C1=O | inactive
COc1ccc(CN(C)C[C@H]2OCCCC[C@H](C)Oc3ccc(NC(=O)Nc4ccc(OC)cc4)cc3C(=O)N([C@H](C)CO)C[C@H]2C)cc1 | active
O=C(CCCCCC(=O)N/N=C/[C@H](O)[C@@H](O)[C@@H](O)[C@H](O)CO)NO | inactive
C[C@@H]1CN([C@H](C)CO)C(=O)Cc2cc(NS(=O)(=O)c3ccccc3)ccc2O[C@@H]1CN(C)Cc1ccc(Oc2ccccc2)cc1 | active
